Inconclusive results are not listed. Active and inactive are the calls of the source. How the source made its calls, unless noted: active means hit-call score of the fitted dose curve at least 0.9, where 1 is the maximum; inactive means score below 0.9.

We go through four compounds from PubChem BioAssay (EPA / NIEHS).

Experiment [1] is described as follows: ATG_PBREM_CIS: Attagene CIS-FACTORIAL HepG2 Assay for human Phenobarbital-responsive Enhancer Module (PBREM) (AID 2282955). Conditions: HepG2 PBREM cis-reporter, Attagene multiplexed transcription; actives raise or lower the signal. In outline: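 Fluorescence of labelled reporter cDNA fragments, resolved by capillary electrophoresis, gives mRNA induction in transfected HepG2 cells treated for 24 h; DMSO serves as negative control and baseline.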

In experiment [2] the target is Paired box protein Pax-6 (Homo sapiens) (UniProt P26367). Nature of the experiment: ATG_Pax6_CIS: Attagene CIS-FACTORIAL HepG2 Assay for human Paired Box 6 (PAX6) (AID 2282956). Particulars: HepG2 CIS-FACTORIAL PAX6 reporter transcription, RNA readout; actives raise or lower the signal. An outline of the steps: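 Multiplexed cis-reporter HepG2 system; 24 h treatment; reporter mRNA read by RT-PCR/CE fluorescence; bidirectional fit vs DMSO.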

The nature of experiment [3]: ATG_PXRE_CIS: Attagene CIS-FACTORIAL HepG2 Assay for human Pregnane X Receptor Element (PXRE) (AID 2282957). Particulars: HepG2 Attagene CIS-FACTORIAL PXRE reporter, mRNA; actives raise or lower the signal. An outline of the steps:
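Cells: HepG2, transiently transfected reporter units under cis promoter control. Exposure: 24 h. Detection: reporter mRNA via RT-PCR/CE fluorescence; bidirectional fitting, DMSO-referenced.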

Experiment [4] in a line: ATG_PPRE_CIS: Attagene CIS-FACTORIAL HepG2 Assay for human Peroxisome Proliferator-activated Response Element (PPRE) (AID 2282958). Conditions: HepG2 PPRE cis-element reporter, Attagene transcription factor profiling; actives raise or lower the signal. In outline:
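Cells are first transfected transiently with the multiplexed reporter library, then dosed for 24 h. Total RNA is reverse-transcribed, amplified, fluorescently end-labeled and HpaI-cut before capillary electrophoresis; activity is fitted bidirectionally against DMSO controls.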

A short description of experiment [5]: ATG_Sox_CIS: Attagene CIS-FACTORIAL HepG2 Assay for human SRY-box transcription factor (SOX) (AID 2282960). Conditions: HepG2 Attagene cis-factorial SOX reporter, mRNA; actives raise or lower the signal. An outline of the steps: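 Transient MRTU transfection of HepG2; 24 h compound incubation; TriZol RNA, oligo(dT) RT, PCR, 6-FAM primer extension, HpaI cut, CE. Bidirectional fit, DMSO = baseline.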

The target in experiment [6] is Transcription factor Sp1 (Homo sapiens) (UniProt P08047). Description: ATG_Sp1_CIS: Attagene CIS-FACTORIAL HepG2 Assay for human Specificity Protein 1 (Sp1) (AID 2282961). Particulars: HepG2 Sp1 cis-reporter transcription, actives raise or lower the signal. In outline: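 Endogenous Sp1 activity was gauged in human liver HepG2 cells bearing transfected reporter units under a cis-regulating promoter. After 24 h dosing, reporter mRNA was quantified by RT-PCR with capillary electrophoresis, and activity fitted bidirectionally versus DMSO.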

The nature of experiment [7]: ATG_SREBP_CIS: Attagene CIS-FACTORIAL HepG2 Assay for human Sterol Regulatory Element Binding (SREBP) (AID 2282962). Conditions: HepG2 Attagene cis-factorial SREBP reporter, mRNA; actives raise or lower the signal. In outline: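 mRNA induction of transfected cis-promoter reporters in HepG2 cells, 24 h post-dose. Detection: RT-PCR with 6-FAM-labelled products, HpaI digest, capillary electrophoresis. DMSO served as negative control and baseline.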

Experiment [8] concerns the target Signal transducer and activator of transcription 3 (Homo sapiens) (UniProt P40763). Nature of the experiment: ATG_STAT3_CIS: Attagene CIS-FACTORIAL HepG2 Assay for human Signal Transducer and Activator of Transcription 3 (STAT3) (AID 2282963). Particulars: HepG2, Attagene cis-factorial STAT3 reporter transcription; actives raise or lower the signal. An outline of the steps: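 Endogenous STAT3-responsive cis-element activity was read in transiently transfected HepG2 cells after 24 h treatment. Reporter transcripts were quantified via RT-PCR and capillary electrophoresis, with DMSO as negative control and bidirectional curve fitting.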

Experiment [9] is described as follows: ATG_TA_CIS: Attagene CIS-FACTORIAL HepG2 Assay for human TA Basal Promoter (AID 2282964). Particulars: HepG2 Attagene CIS-factorial TA basal promoter reporter; actives raise or lower the signal. In outline: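 Read-out: fluorescent reporter-transcript fragments resolved by capillary electrophoresis after RT-PCR and HpaI digestion. Source: HepG2 cells carrying transiently transfected multi-reporter cis constructs, treated 24 h. Endpoint fitted bidirectionally relative to DMSO.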

Experiment [10] in a line: ATG_TCF_b_cat_CIS: Attagene CIS-FACTORIAL HepG2 Assay for human T-Cell-Factor with beta-catenin (TCF/b-cat) (AID 2282965). Particulars: HepG2 TCF/beta-catenin cis-reporter transcription, actives raise or lower the signal. In outline:
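Endogenous TCF/LEF activity read as reporter transcript level via RT-PCR and capillary electrophoresis fluorescence in transfected HepG2, 24 h exposure; gain or loss of signal fitted against DMSO controls.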

Experiment [11] can be described thus: ATG_TAL_CIS: Attagene CIS-FACTORIAL HepG2 Assay for human TAL Basal Promoter (AID 2282966).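 Further: background control endpoint measuring basal TAL promoter reporter mRNA not a specific factor.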 Conditions: HepG2 Attagene cis-factorial TAL promoter reporter; actives raise or lower the signal. In outline:
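RT-PCR plus capillary electrophoresis quantifies reporter mRNA induction in transiently transfected HepG2 cells after 24 h chemical treatment. DMSO serves as negative control and baseline for bidirectional fitting.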

Experiment [12] is described as follows: ATG_TGFb_CIS: Attagene CIS-FACTORIAL HepG2 Assay for human Transforming Growth Factor (TGF) (AID 2282967). Conditions: HepG2 Attagene CIS TGFb reporter, mRNA transcription; actives raise or lower the signal. In outline:
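Transient MRTU transfection of HepG2 (FuGene 6). Dose 24 h. TriZol RNA, oligo(dT) RT, PCR, 6-FAM primer extension, HpaI cut, CE. Bidirectional fit, DMSO = baseline.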

Experiment [13] addresses Nuclear receptor subfamily 1 group I member 3 (Homo sapiens) (UniProt Q14994). Nature of the experiment: ATG_CAR_TRANS: Attagene TRANS-FACTORIAL HepG2 Assay for human Constitutive Androstane Receptor (CAR) (AID 2282969; active means hit-call score of the fitted dose curve at least 0.9, where 1 is the maximum;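 further: activators raise reporter mRNA above DMSO so AC50 marks induction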). Particulars: HepG2 Attagene TRANS-FACTORIAL CAR reporter. An outline of the steps:
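Readout is reporter mRNA induction, quantified by fluorescent primer extension and capillary electrophoresis after RT-PCR. Cells were HepG2 transiently carrying chimeric NR-Gal4 constructs with GAL4-UAS reporters, treated for 24 h; activity scored upward from DMSO.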

The target in experiment [14] is Estrogen receptor (Homo sapiens) (UniProt P03372). Nature of the experiment: ATG_ERa_TRANS: Attagene TRANS-FACTORIAL HepG2 Assay for human Estrogen Receptor alpha (ERa) (AID 2282970; active means hit-call score of the fitted dose curve at least 0.9, where 1 is the maximum). Particulars: HepG2 Attagene TRANS ERa GAL4 reporter, mRNA. In outline:
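Cells: HepG2, transiently transfected. Construct: GAL4-UAS reporter units regulated by exogenous NR-Gal4 chimeras. Time: 24 h. Detection: reporter mRNA by RT-PCR, capillary electrophoresis, fluorescence. Baseline: DMSO, upward fitting.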

A short description of experiment [15]: ATG_RORE_CIS: Attagene CIS-FACTORIAL HepG2 Assay for human RAR-related Orphan Receptor Element (RORE) (AID 2282959). Particulars: HepG2 Attagene cis-factorial RORE reporter, mRNA; actives raise or lower the signal. In outline: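 Cells were HepG2 carrying transfected cis-regulated reporter constructs, dosed for 24 hours. Total RNA was reverse-transcribed and reporter cDNA amplified, fluorescently labeled and sized by capillary electrophoresis. Activity was fitted bidirectionally relative to DMSO.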

Experiment [16] is described as follows: ATG_VDRE_CIS: Attagene CIS-FACTORIAL HepG2 Assay for human Vitamin D Receptor Element (VDRE) (AID 2282968). Particulars: HepG2 VDRE cis-reporter transcription, actives raise or lower the signal. In outline:
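Reporter mRNA induction, quantified by capillary electrophoresis of fluorescently labelled RT-PCR products, was read 24 h after dosing HepG2 cells carrying transiently transfected cis-regulated reporter units; gain or loss relative to DMSO.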

Experiment [17] addresses X-box-binding protein 1 (Homo sapiens) (UniProt P17861). Description: ATG_Xbp1_CIS: Attagene CIS-FACTORIAL HepG2 Assay for human X-box Binding Protein 1 (XBP1) (AID 2282972). Particulars: HepG2 XBP1 cis-element reporter, Attagene multiplex; actives raise or lower the signal. An outline of the steps: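 Fluorescence-labelled cDNA fragments from reporter transcripts, separated by capillary electrophoresis, give the signal. Source: HepG2 cells transfected with promoter-driven reporter units, harvested 24 h post-dose. DMSO served as reference for bidirectional curve fitting.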

Experiment [18] is described as follows: ATG_M_19_TRANS: Attagene TRANS-FACTORIAL HepG2 Assay for M19 Transcription Factor (Internal Marker) (AID 2282974; active means hit-call score of the fitted dose curve at least 0.9, where 1 is the maximum). Particulars: HepG2 Attagene TRANS-FACTORIAL M19 internal marker reporter. In outline: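 Cells: human HepG2, transiently transfected with multiplexed reporter transcription units. Exposure: 24 h. Detection: RT-PCR of reporter mRNA with capillary electrophoresis. Analysis: gain-of-signal vs DMSO.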

Experiment [19] in a line: ATG_GAL4_TRANS: Attagene TRANS-FACTORIAL HepG2 Assay for GAL4 (Internal Marker) (AID 2282976; active means hit-call score of the fitted dose curve at least 0.9, where 1 is the maximum). Conditions: HepG2 Attagene TRANS GAL4 internal marker reporter. An outline of the steps:
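In transfected human HepG2 liver cells dosed 24 h, GAL4 reporter mRNA serves as a baseline marker. Detection by RT-PCR with fluorescent capillary electrophoresis, activity fitted upward relative to DMSO.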

Estrogen receptor (Homo sapiens), sequence (P03372 whole entry, looked up, the tested form may be a part): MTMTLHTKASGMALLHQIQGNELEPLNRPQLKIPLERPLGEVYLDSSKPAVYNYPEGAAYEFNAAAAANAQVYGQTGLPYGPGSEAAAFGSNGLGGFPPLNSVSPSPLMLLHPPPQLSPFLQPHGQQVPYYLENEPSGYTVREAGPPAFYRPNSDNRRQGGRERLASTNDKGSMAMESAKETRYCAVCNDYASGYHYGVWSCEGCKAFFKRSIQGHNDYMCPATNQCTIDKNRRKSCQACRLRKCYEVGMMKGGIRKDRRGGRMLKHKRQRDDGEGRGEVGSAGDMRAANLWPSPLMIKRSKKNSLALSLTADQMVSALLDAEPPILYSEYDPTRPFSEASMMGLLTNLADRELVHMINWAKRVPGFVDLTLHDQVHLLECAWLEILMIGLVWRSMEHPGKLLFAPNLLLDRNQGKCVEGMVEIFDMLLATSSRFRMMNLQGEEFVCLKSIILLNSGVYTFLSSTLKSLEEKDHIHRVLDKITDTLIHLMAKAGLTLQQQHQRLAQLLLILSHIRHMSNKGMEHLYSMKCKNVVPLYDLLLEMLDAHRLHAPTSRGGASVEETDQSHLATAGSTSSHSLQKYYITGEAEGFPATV
Paired box protein Pax-6 (Homo sapiens), sequence (P26367 whole entry, looked up): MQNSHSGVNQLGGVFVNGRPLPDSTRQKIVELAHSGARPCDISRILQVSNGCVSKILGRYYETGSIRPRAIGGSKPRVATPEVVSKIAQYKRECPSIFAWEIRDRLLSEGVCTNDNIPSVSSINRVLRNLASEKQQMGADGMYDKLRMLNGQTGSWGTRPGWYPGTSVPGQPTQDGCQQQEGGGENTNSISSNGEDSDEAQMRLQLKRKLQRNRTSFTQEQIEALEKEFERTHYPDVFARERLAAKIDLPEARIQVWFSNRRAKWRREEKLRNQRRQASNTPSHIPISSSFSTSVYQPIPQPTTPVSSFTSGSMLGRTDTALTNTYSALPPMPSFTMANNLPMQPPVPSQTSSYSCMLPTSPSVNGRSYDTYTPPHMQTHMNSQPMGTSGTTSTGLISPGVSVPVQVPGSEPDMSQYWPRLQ
Nuclear receptor subfamily 1 group I member 3 (Homo sapiens), sequence (Q14994 whole entry, looked up, the tested form may be a part): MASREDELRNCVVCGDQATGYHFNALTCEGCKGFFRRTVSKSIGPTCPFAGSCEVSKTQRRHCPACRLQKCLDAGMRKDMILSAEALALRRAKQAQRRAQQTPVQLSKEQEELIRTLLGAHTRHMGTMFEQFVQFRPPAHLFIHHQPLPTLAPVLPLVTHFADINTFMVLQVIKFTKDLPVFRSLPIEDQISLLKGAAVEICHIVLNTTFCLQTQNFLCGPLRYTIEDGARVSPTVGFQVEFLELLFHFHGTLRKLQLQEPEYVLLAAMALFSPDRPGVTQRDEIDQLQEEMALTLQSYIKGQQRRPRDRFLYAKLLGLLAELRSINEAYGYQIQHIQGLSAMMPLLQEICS
Signal transducer and activator of transcription 3 (Homo sapiens), sequence (P40763 whole entry, looked up): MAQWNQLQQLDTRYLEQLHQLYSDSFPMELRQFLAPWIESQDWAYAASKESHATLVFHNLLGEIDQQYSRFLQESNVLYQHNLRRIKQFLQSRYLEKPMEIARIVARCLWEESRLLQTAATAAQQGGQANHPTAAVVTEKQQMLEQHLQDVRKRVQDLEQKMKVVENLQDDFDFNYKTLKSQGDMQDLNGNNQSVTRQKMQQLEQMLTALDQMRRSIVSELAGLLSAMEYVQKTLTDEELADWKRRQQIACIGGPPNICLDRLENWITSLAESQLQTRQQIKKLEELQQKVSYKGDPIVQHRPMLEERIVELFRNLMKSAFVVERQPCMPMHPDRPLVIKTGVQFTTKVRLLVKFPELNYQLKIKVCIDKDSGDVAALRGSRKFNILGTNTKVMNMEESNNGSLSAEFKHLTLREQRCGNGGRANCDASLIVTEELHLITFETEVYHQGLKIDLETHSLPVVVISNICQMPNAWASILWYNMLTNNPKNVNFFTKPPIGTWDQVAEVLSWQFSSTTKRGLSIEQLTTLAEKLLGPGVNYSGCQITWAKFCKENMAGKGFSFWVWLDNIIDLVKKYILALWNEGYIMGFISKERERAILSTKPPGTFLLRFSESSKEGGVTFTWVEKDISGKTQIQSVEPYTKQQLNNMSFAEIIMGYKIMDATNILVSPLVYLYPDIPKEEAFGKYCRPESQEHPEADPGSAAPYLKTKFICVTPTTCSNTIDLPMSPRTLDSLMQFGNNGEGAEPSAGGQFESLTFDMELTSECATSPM
Transcription factor Sp1 (Homo sapiens), sequence (P08047 whole entry, looked up): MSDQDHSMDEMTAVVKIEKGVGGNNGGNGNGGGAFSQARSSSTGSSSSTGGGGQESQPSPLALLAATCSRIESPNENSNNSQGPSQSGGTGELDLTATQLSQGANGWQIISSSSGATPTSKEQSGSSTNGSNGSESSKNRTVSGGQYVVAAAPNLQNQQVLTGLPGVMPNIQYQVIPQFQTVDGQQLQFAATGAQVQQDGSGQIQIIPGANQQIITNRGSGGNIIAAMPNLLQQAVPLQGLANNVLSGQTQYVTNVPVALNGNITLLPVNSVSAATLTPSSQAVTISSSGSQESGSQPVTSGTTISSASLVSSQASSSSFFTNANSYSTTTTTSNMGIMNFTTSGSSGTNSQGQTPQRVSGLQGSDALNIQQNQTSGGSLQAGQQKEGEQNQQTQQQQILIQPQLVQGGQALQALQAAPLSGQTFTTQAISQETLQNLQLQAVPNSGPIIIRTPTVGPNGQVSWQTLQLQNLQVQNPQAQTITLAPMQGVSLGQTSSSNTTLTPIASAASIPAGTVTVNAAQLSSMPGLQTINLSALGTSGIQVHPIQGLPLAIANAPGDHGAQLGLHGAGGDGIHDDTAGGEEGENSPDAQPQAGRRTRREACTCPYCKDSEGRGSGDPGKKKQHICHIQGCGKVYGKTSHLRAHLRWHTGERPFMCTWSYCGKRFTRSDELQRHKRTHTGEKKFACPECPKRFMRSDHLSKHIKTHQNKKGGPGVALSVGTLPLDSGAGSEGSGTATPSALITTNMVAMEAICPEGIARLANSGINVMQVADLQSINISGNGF
X-box-binding protein 1 (Homo sapiens), sequence (P17861 whole entry, looked up, the tested form may be a part): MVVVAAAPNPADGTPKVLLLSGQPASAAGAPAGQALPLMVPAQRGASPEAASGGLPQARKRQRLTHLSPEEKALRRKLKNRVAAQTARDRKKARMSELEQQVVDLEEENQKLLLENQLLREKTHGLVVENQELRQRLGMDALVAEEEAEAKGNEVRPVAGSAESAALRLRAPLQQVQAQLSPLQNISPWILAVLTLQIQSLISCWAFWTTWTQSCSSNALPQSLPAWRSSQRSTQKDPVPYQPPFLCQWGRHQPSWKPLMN

For `Cc1noc(NS(=O)(=O)c2ccc(N)cc2)c1C`, the result in experiment [1], in experiment [2], in [3], in [4], in experiment [5] and in experiment [6] was inactive. Besides, the outcome in experiment [7], in [8], in experiment [9], in [10], in [11] and in experiment [12] was inactive. The compound was classed as inactive in experiment [13] and in experiment [14].

Take `C=CC(=O)NCOCCCC`: the outcome in experiment [1], in experiment [2], in experiment [4], in experiment [15], in experiment [5] and in experiment [6] was inactive. Further, the call in experiment [7], in experiment [9], in [10], in experiment [11], in experiment [12] and in experiment [13] was inactive. The AC50 (as a rule, the concentration at which the activity in the assay is half-maximal) in experiment [3] is 36.7 µM (active); in [16] it was 49.8 µM (active).

As for `CC1CCC(=O)C1=O` (stereo unspecified), the result in experiment [1], in experiment [2], in experiment [4], in experiment [5], in experiment [6] and in experiment [7] was inactive. Moreover, the outcome in experiment [8], in experiment [9], in experiment [10], in experiment [11], in experiment [12] and in [16] was inactive. The compound was classed as inactive in experiment [13], in experiment [14], in experiment [17], in experiment [18] and in experiment [19]. Further, the AC50 in experiment [3] was 59 µM (active).

Regarding `N=C1C=CC(=C(c2ccc(N)cc2)c2ccc(N)cc2)C=C1`, the outcome in experiment [1], in [4], in experiment [5], in experiment [6], in experiment [8] and in [11] was inactive. Also, the compound was classed as inactive in experiment [12], in experiment [14], in [18] and in experiment [19]. Besides, the AC50 in experiment [2] is 37.8 µM (active); in experiment [3], 56.6 µM (active); in experiment [7], 26 µM (active); in experiment [10], 26.5 µM (active); in [17], 25.3 µM (active).
